# ClpP mod – qHTS Assay for Activators of ClpP. ATP-dependent Clp protease proteolytic subunit (Bacillus subtilis (strain 168)), P80244. purified B. subtilis ClpP, FRET peptide cleavage, 20 min. Potency, µM (doses to about 57.5 µM), for inactives: at the top dose activity change, negative = active. 1.9% of 340,000 active; active = well fitted falling curve with a large enough effect; inconclusive = small, poorly fitted or top-dose-only effect; inactive = no such curve, though single readings can be large or run the other way; note: potency is the fitted concentration of half-maximal effect; the source files actives as falling curves though it sought activators and does not explain the sign; nearly all actives have a fitted effect of over 65% in size
#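 ClpP 10 microg/mL final, pH 8 Tris/KCl buffer with BSA, glycerol, Tween-20; compound pinned in; FRET-FV substrate; RT 20 min; Ex320/Em430; ΔFRET vs ADEP 5.8 microM, DMSO, no enzyme.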
# MLL CXXC-DNA inh – blocks binding of human MLL CXXC domain to DNA; Q03164; MLL-CXXC / FITC-HOXA9 DNA fluorescence polarization; Potency, µM (titrated, usually from 115 µM), without a hit: top-dose activity change, negative = inhibition, actives largely listed as inhibitors; 0.037% of 290,000 active; AID 2662; active = well fitted inhibition curve with a large enough effect in the polarisation, with a control signal flat, not every such curve was filed as active; inconclusive = small, poorly fitted or top-dose-only effect, or effect the other way, or a change in a side signal; inactive = no such curve, though single readings can be large or run the other way; the % refers to the polarisation; note: potency is the fitted concentration of half-maximal effect
# Target sequence (Q03164 whole entry, looked up, the tested form may be a part): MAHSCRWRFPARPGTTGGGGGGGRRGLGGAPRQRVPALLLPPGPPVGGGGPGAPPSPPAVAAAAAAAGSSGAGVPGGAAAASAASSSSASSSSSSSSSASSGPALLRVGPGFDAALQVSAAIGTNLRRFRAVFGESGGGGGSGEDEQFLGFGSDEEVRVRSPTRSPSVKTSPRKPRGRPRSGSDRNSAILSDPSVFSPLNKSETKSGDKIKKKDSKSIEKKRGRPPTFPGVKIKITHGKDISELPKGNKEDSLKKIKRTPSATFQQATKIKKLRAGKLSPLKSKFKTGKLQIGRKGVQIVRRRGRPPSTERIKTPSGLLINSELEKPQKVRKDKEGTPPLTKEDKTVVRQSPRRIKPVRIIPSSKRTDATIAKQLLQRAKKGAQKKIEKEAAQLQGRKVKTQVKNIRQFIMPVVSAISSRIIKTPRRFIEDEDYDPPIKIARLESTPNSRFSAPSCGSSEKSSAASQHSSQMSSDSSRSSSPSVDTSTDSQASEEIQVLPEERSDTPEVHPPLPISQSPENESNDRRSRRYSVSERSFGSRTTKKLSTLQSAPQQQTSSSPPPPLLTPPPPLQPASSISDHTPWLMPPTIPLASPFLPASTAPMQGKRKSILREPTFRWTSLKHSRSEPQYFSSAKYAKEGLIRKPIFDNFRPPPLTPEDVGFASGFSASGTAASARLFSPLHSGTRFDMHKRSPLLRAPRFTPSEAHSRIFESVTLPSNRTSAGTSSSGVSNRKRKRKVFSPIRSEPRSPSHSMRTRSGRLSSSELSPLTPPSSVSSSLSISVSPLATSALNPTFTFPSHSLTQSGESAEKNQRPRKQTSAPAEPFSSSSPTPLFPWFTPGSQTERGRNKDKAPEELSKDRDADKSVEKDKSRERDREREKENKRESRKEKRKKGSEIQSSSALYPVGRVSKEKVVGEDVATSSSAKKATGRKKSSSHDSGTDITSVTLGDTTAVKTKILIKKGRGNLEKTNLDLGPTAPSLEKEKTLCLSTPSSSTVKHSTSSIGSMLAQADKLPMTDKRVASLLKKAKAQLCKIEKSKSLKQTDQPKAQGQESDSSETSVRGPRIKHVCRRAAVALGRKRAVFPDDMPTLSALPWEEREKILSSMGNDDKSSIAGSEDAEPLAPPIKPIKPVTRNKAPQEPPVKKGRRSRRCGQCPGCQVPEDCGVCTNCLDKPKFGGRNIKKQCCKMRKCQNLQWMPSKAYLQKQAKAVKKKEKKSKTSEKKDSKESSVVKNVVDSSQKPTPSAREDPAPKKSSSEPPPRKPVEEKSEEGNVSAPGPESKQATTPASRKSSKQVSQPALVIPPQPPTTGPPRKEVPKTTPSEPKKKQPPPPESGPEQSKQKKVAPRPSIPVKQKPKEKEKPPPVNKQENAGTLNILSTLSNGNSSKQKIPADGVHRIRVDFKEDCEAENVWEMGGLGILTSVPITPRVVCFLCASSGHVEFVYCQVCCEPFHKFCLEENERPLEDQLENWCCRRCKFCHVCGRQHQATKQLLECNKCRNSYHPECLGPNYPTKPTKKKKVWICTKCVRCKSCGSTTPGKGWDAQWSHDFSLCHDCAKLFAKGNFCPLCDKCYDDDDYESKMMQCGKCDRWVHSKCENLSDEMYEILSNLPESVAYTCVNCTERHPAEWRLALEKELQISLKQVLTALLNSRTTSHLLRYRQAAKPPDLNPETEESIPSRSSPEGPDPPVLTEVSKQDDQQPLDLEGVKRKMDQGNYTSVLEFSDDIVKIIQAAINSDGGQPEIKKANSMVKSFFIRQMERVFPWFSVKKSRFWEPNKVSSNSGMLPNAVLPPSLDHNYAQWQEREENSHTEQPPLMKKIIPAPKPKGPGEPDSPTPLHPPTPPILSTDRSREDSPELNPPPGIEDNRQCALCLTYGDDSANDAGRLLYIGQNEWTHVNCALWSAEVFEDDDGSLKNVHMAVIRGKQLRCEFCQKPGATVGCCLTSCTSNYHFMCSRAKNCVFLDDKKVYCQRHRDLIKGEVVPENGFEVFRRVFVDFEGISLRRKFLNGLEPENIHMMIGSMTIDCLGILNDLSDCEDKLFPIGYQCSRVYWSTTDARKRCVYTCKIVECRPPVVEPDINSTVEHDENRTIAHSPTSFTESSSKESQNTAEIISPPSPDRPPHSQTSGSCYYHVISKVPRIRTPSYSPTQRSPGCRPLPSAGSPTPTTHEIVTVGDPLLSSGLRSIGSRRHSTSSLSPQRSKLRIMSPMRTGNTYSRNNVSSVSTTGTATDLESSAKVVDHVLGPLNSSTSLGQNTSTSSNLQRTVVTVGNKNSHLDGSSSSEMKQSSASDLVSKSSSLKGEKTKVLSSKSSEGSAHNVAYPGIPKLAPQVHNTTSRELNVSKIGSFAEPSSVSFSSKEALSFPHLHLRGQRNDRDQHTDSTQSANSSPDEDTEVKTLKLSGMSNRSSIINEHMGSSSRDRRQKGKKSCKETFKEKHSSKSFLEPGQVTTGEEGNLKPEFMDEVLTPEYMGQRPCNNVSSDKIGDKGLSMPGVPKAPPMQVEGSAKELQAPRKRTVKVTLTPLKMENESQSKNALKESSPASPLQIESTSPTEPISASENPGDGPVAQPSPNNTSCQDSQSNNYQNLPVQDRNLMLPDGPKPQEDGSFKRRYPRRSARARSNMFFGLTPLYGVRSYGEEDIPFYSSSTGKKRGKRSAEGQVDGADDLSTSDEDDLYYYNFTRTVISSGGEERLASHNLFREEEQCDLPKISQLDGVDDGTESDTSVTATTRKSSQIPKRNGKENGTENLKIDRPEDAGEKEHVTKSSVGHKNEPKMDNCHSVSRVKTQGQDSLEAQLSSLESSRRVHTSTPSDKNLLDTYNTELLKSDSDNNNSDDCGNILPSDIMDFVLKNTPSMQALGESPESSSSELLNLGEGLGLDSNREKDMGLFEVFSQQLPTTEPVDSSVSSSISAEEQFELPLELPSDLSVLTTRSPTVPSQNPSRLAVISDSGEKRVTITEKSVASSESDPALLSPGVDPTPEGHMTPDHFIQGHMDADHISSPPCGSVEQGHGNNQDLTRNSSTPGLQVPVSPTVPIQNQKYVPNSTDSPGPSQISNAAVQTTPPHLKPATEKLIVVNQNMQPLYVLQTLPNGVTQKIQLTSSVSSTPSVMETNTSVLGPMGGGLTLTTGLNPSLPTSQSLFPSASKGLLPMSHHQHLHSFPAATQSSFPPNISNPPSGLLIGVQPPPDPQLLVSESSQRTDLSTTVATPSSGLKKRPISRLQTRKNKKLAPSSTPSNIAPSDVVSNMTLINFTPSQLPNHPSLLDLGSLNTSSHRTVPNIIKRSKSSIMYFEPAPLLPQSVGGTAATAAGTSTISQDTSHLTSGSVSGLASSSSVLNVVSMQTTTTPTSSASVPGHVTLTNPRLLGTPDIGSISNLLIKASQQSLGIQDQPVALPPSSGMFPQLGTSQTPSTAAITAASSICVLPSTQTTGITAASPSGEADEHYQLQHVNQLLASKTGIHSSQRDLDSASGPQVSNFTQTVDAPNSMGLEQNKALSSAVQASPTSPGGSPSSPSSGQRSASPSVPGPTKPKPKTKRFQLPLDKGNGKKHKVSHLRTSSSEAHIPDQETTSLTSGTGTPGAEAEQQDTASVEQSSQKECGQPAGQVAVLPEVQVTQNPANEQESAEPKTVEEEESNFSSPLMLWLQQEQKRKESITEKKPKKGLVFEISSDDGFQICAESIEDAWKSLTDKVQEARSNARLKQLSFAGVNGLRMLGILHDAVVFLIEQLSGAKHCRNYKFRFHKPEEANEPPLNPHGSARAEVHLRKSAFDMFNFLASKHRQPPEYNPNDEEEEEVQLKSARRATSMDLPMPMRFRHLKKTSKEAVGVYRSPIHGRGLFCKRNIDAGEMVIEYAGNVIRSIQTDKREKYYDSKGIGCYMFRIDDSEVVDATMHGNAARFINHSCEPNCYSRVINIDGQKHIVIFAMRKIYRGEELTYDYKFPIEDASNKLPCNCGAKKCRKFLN
#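 Fluorescence polarization: 7 uM MLL-CXXC (stock) preincubated 5 min with compounds, then 50 nM fluorescein-HOX-A9 DNA (stock) added; 30 min ambient. Buffer 50 mM Tris-HCl pH 7.5, 50 mM NaCl, 1 mM DTT, 0.05% BSA.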
# Menin-MLL TR inh – inhibitors of human menin-MLL interaction, mutant MLL peptide. O00255. Potency, µM (series often up to 61.6 µM), without a hit: at the top dose FP activity change, negative = inhibition, most hits filed as inhibitors. AID 1768. Menin + Texas Red MLL mutant peptide, fluorescence polarization. 0.23% of 270,000 active; active = well fitted inhibition curve with a large enough effect in the polarisation, with a control signal flat, not every such curve was filed as active; inconclusive = small, poorly fitted or top-dose-only effect, or effect the other way, or a change in a side signal; inactive = no such curve, though single readings can be large or run the other way; the % refers to the polarisation; note: potency is the fitted concentration of half-maximal effect; % of control where 0% means no effect
# Menin MLL FP FL – menin-MLL binding inhibition, fluorescein peptide | Fluorescence polarization, fluorescein-MLL peptide displacement from menin | FP activity change, % at 61.4 µM | 290,000 tested, under 10 active; active = well fitted curve in the direction sought with a large enough effect in the polarisation, not every such curve was filed as active; inconclusive = small, poorly fitted or top-dose-only effect, or effect the other way, or a change in a side signal; inactive = no such curve, though single readings can be large or run the other way; the % refers to the polarisation; note: % of control where 0% means no effect
# p53 reactivation – mutant p53 re-activation in reporter cells. H1299 p53-A138V BP100-luciferase reporter, luminescence, 24 h. Potency, µM (doses to about 92.2 µM), inactives show top-dose activity change, positive = activation, most hits filed as activators. 0.063% of 320,000 active. AID 504706; active = well fitted activation curve with a large enough effect; inconclusive = small, poorly fitted or top-dose-only effect; inactive = no such curve, though single readings can be large or run the other way; note: potency is the fitted concentration of half-maximal effect; % of control where 0% means no effect; nearly all actives have a fitted effect of over 45% in size
#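 H1299 (p53-null), stable ts p53-A138V + BP100-Luc; 1000 cells/well, Opti-MEM/10% FBS; cpd 4 pt, 1:5; 24 h, 37 deg C, 5% CO2; detection reagent 10 min RT; luminescence.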
# An asterisk follows results filed as active; ? = inconclusive; . = no result shown; [ ] = dose if it differs, or a comment. This is one part of a sample in which hits are shown more often than they occur.
SMILES,ClpP mod,MLL CXXC-DNA inh,Menin-MLL TR inh,Menin MLL FP FL,p53 reactivation
Fc1ccccc1-c1nc(NCCCN2CCOCC2)c2ccccc2n1,-5.0%,-7.2%,-5.6%,-2.6,-2.3%
CN(C)c1ccc(-c2nccc(Nc3ccc(F)cc3)n2)cc1,.,.,?,5.5,.
CN(C)c1ccc(CCC2C=Cc3ccccc32)cc1 (stereo not given),4.4%,.,.,.,.
Cc1c(C(=O)Nc2cccc(C#N)c2)sc2nc3n(c(=O)c12)CCCCC3,-0.2%,.,.,.,.
CCn1c(CSc2nnc3ccccn23)nc2cc(C(=O)O)ccc21,-1.8%,?,?,?,2.3%
O=[N+]([O-])c1cccc(S(=O)(=O)N2CCN(c3nc(-c4ccccc4)nc4ccccc34)CC2)c1,2.9%,.,.,.,.
O=[N+]([O-])c1ccc2cc[nH]c2c1,17.8µM*,.,.,.,.
COc1cc2c3nnc(-c4ccccc4)c-3cn(Cc3ccccc3F)c2cc1OC,.,5.7%,12.6µM*,?,3.8%
Fc1ccccc1-c1ccc(/C=N/Nc2nc3ccccc3[nH]2)o1,-28.8%,59.7%,?,3.9,35.5µM*
CC(C)Oc1ccc(Cn2c(-c3ccco3)n[nH]c2=S)cc1,28.2µM*,-6.8%,7.8%,9.1,16.4%
COCCCNc1ncnc2c1c(-c1ccccc1)cn2-c1ccc(C)c(Cl)c1,-0.6%,.,.,.,.
c1csc(-c2ncc3ccccn23)c1,31.6µM*,3.0%,-9.4%,2.2,2.6%
O=C(CN1C(=O)C(=O)N(Cc2ccccc2)C1=O)Nc1cc(Cl)cc(Cl)c1,.,1.6%,.,-1.5,-3.8%
O=C(O)[C@H]1O[C@@H](Oc2ccc3ccc(=O)oc3c2)[C@H](O)[C@@H](O)[C@@H]1O,.,.,-28.9%,2.5,.
Fc1ccc(-c2nc(-c3cccs3)no2)cc1,0.5%,9.0%,.,0.2,17.1%
O=C(Nc1cccc2ccccc12)N1CCc2ccccc2C1,?,-2.0%,-8.5%,1.3,13.2%
O=C(Nc1cccc2ccccc12)c1cnn2c1NC(=C1CC1)C=C2C(F)F,-1.4%,.,.,.,.
CCOC(=O)c1ccccc1NC1OC(=O)c2ccccc21 (stereo not given),28.2µM*,-2.6%,6.1%,3.8,-3.2%
CCN1C(=O)C(CC(=O)NC)N(NC(=O)c2ccccc2)C1=S (stereo not given),25.1µM*,-0.4%,2.3%,9.9,20.6%
CCc1ccc(-n2nc(CO)c(C(=O)NCc3cccs3)n2)cc1,-19.2%,.,.,.,.
Cn1ccnc1SCC(=O)Nc1cccc2ccccc12,0.2%,14.5%,11.3%,0.2,4.9%
CCCn1c(CCC(=O)O)ccc1-c1cccs1,25.1µM*,-10.7%,?,21.5,-6.3%
Nc1c(C(=O)Nc2ccc(S(=O)(=O)N3CCCC3)cc2)sc2nc3ccc(OC(F)(F)F)cc3cc12,?,17.2%,-28.3%,?,0.0%
COC(=O)c1c(NC(=O)c2ccoc2C)sc2c1CCC2,31.6µM*,-13.5%,0.0%,3.8,?
CCOC(=O)c1c(OCC)[nH]c2c1cc(O)c1ccccc12,22.4µM*,3.5%,?,-2.4,19.1%
SMILES,ClpP mod,MLL CXXC-DNA inh,Menin-MLL TR inh,Menin MLL FP FL,p53 reactivation
CC(=O)c1c(C)oc2ccc(N(C(=O)Oc3ccccc3)S(=O)(=O)c3ccc(Br)cc3)cc12,-4.8%,.,.,.,.
CN1CC=C2C(C#N)=C(N)C(C#N)(C#N)[C@H](c3ccoc3)[C@H]2C1,31.6µM*,-9.9%,-7.3%,?,11.5%
CCc1ccc(N2C(=O)C3NN=C(C(=O)OCc4ccccc4)C3C2=O)cc1 (stereo not given),-0.5%,-6.0%,-10.8%,1.8,0.5%
COc1cc(C(=O)N(CCN(C)C)CC2CCCN(Cc3ccccc3F)C2)ccc1C (stereo not given),1.3%,2.8%,-18.2%,0.7,-8.9%
O=Cc1cn(-c2ccccc2)nc1-c1cc2c(ccc3ccccc32)oc1=O,5.62µM*,19.1%,-12.3%,-0.1,2.6%
CCN(CC)C1=CC2=CC(=C(C#N)C#N)CCC2CC1 (stereo not given),.,?,?,?,-5.4%
Cc1cc(C)n2cc(CSc3nncn3C)nc2n1,.,-3.0%,1.4%,-1.8,-0.9%
Cc1ccc(O)c(-c2cc3ccccc3[nH]2)c1,14.1µM*,12.5%,?,4.5,?
C[N+]1(CC(=O)c2ccc3ccccc3c2)CCOCC1,-27.5%,.,.,.,.
CCOc1nc(NC(=O)NS(=O)(=O)Oc2cccc(Cl)c2)nc(-c2ccccc2)n1,-4.8%,5.6%,7.2%,11.0,15.6%
O=C(Nc1nncs1)c1ccc(Br)c(S(=O)(=O)N2CCCC2)c1,31.6µM*,-6.9%,23.2%,3.5,9.7%
CCOc1ccc(C(=O)c2cn(CC(=O)Nc3cc(OC)cc(OC)c3)c3ccc(F)cc3c2=O)cc1,-6.1%,.,.,.,.
CCn1nc(C(=O)Nc2ccc3nc(C)sc3c2)c2ccccc2c1=O,20µM*,17.4%,1.2%,5.7,-13.1%
CCCC(=O)N1CCN(c2ccc(NC(=O)c3cccs3)cc2)CC1,15.8µM*,14.9%,-9.2%,-2.0,8.3%
COc1ccc(-c2ccc(CCC(=O)O)n2CC2CCCO2)cc1 (stereo not given),.,3.4%,-26.4%,-0.5,1.0%
CCN(CC)C(=O)c1sc2nc(-c3cccs3)cc(-c3ccc(Cl)cc3)c2c1N,?,?,?,14.4,3.8%
COc1cc2cc(CN(Cc3cccnc3)C(=O)Nc3ccccc3)c(=O)[nH]c2cc1OC,.,-1.8%,5.3%,-5.7,-2.3%
COc1ccc(-c2nn(-c3ccccc3)cc2CO)cc1OC,11.2µM*,-3.8%,-4.7%,0.4,-3.5%
CCn1c(SCC(=O)c2c[nH]c3ccccc23)nc2cc(S(=O)(=O)N3CCOCC3)ccc21,28.2µM*,17.8%,-4.9%,4.1,-5.7%
COc1ccc(-c2ccnc3nc(-n4cccc4)nn23)cc1,28.2µM*,9.2%,-21.0%,6.7,-4.2%
O=C(Nc1cc(F)ccc1F)c1cnn2c1NC(=C1CC1)C=C2C(F)F,0.5%,.,.,.,.
Nc1c(C(=O)O)ccc2c1C(=O)c1ccccc1C2=O,.,?,?,?,-1.7%
CC(=O)c1c(C)[nH]c2ccc(OCC(O)CNCCc3ccccc3)cc12 (stereo not given),-3.3%,.,.,.,.
CN1CCc2c(sc3c2C(=O)NC(c2cccs2)N3)C1 (stereo not given),25.1µM*,19.7%,28.2µM*,?,?
CCCCNC(=O)c1nn(-c2ccc(C)cc2)c(=O)c2c1c1ccccc1n2C,-12.7%,.,.,.,.
Cc1[nH]c(=O)c(C#N)c2c1CSC(C)(C)C2,25.1µM*,-4.7%,-19.8%,2.4,0.6%

# High-throughput results: PubChem, National Center for Advancing Translational Sciences (NCATS)
